# The panel holds about 83,000 compounds, 20% with a hit somewhere; the sample as a whole holds those more often.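 Results are percent growth after 48 hours of single-concentration exposure. 100 means growth as in untreated cells, lower positive values show inhibition; negative values down to -100 show cell death.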 Values without a mark were called inactive. Activity calls are given as the source filed them. Rule for the calls: active = growth percent below 10; inactive = the rest.
# Columns and labels:
# Experiment in all cases: NCI-60 one-dose screen, 48 h (100 = growth as untreated, 0 = no growth, -100 = all killed)
# Conditions in all cases: 10 µM unless noted
# T-47D breast = system: T-47D breast
# BT-549 breast = system: BT-549 breast
# MDA-MB-435 melanoma = system: MDA-MB-435 melanoma
# SW-620 colon = system: SW-620 colon
# MCF7 breast = system: MCF7 breast
# HCT-116 colon = system: HCT-116 colon
# HCC-2998 colon = system: HCC-2998 colon
# KM12 colon = system: KM12 colon
SMILES,growth (T-47D breast),growth (BT-549 breast),growth (MDA-MB-435 melanoma),growth (SW-620 colon),growth (MCF7 breast),growth (HCT-116 colon),growth (HCC-2998 colon),growth (KM12 colon)
Cc1cc(N2CCOCC2)nc(NCc2cc(Nc3ccnc4cc(Cl)ccc34)ccc2F)n1,-34.9% (active),-37.7% (active),-79.5% (active),-69.9% (active),-55.9% (active),-78.4% (active),-69% (active),-61.9% (active)
COc1ccc(C(=O)/C=C/c2cccnc2Nc2cc(OC)c(OC)c(OC)c2)cc1,44.1%,36.3%,2.91% (active),-42.5% (active),12.9%,13.7%,22.9%,14%
Cc1ccc(-c2onc3c(=O)[nH]nc(-c4ccccc4)c23)cc1,37.1%,40.5%,-34.6% (active),34.7%,24%,25.8%,60.5%,29.3%
O=C(/C=C/c1cc(CN2CCOCC2)c(O)c2ncccc12)c1cc(CN2CCOCC2)c(O)c2ncccc12,7.07% (active),12.8%,21%,18.7%,10%,21.7%,37.2%,21.7%
CN(Cc1cc(Cl)cc(Cl)c1O)Cc1cc(Cl)cc(Cl)c1O,76.4%,86.4%,68.2%,73.2%,67.6%,58.9%,83.5%,74.8%
Clc1ccc2c(NCCNc3nc(N4CCOCC4)nc4ccccc34)ccnc2c1,-15% (active),93.5%,-8.79% (active),11.2%,38.8%,-7.53% (active),32.3%,13.3%
OC(c1cc2cc(Cl)c(Cl)cc2c2cc(C(F)(F)F)ccc12)C1CCCCN1 (stereo not given),-78.6% (active),76.4%,-73.9% (active),-74% (active),-87.3% (active),-87.3% (active),-80.9% (active),-91.1% (active)
N#CCCN=Nc1c(O)[nH]c2ccc(F)cc12,96.4%,108%,96.6%,98.3%,93.9%,95.1%,97.9%,101%
Cn1c(NCCc2ccc(O)c(O)c2)nc2c1c(=O)n(Cc1ccc(Br)cc1)c(=O)n2C,53.3%,73%,79%,81.4%,80%,67.4%,94%,76%
CCCCCC(=O)Oc1ccc(/C(=C(\C)c2ccc(OC)cc2)c2ccc(OCCN3CCCCC3)cc2)cc1,34.8%,72.6%,62.6%,65.1%,24.8%,53.2%,66.7%,52.8%
C(=N/Nc1ncc(-c2cc3cc(-c4ccccc4)ccc3o2)s1)/c1cccs1,100%,110%,95.9%,99.7%,89.7%,91.5%,100%,97%
Cn1nc(N)c2cc([C@@H]3Nc4ccc5[nH]ncc5c4[C@H]4C5CCC(C5)[C@@H]34)ccc21 (stereo not given in full),43.6%,38%,-66.6% (active),22.4%,18.8%,14.5%,18%,16.6%
Cc1ccc(C(SCC(N)C(=O)O)(c2ccccc2)c2ccc(C)cc2)cc1 (stereo not given),27.1%,30.6%,-23.5% (active),15.9%,12.3%,6.49% (active),-20.5% (active),2.64% (active)
COc1cc(C2CC(=O)c3ccccc3N2)cc(OC)c1OC (stereo not given),92.6%,104%,105%,100%,96.8%,104%,109%,99.6%
COc1ccc(-c2nc3cc(C(=O)Nc4cc(OC)c(OC)c(OC)c4)ccc3n2C2CCCCC2)cc1,97.4%,94.6%,46%,92.5%,91.2%,93.5%,104%,91.9%
CCCCN(CCCC)CCCn1c(-c2ccccc2)ccc1-c1ccccc1,67.4%,74.1%,85.7%,65.1%,58.4%,34.1%,59.9%,61.7%
CC1=C[C@H]2c3c(c(O)c(O)c4oc5c(C)cccc5c(=O)c34)[C@H](c3cc(O)c(O)c4oc5c(C)cccc5c(=O)c34)[C@H]2C(C)(C)C1,13.7%,27.2%,-17.3% (active),18.7%,9.38% (active),1.97% (active),11.2%,7.31% (active)
O=C1Nc2cc(-c3ccc(O)cc3)ccc2/C1=C/c1ccc[nH]1,0.283% (active),16.9%,7.05% (active),14.1%,1.73% (active),4.68% (active),-13.9% (active),2.31% (active)
CN1CCN(CCCOc2cccc3nc(Nc4cc(Cl)cc(Cl)c4)ccc23)CC1,-25.3% (active),65%,-46.5% (active),-66.6% (active),-80.3% (active),-26.6% (active),30.2%,-71.9% (active)
O=[N+]([O-])c1ccccc1/C=N\NC(=S)N/N=C/c1ccccc1[N+](=O)[O-],61%,47.4%,-1.94% (active),23.9%,58.9%,18.9%,73.5%,17%
C#CCOc1ccc2ncnc(N3CCC(NC(=O)CCl)CC3)c2c1,71% [8.25 µM],64.2% [8.25 µM],68.1% [8.25 µM],55.8% [8.25 µM],51.9% [8.25 µM],56.5% [8.25 µM],107% [8.25 µM],96.5% [8.25 µM]
O=C(N(c1ccccc1)c1ccccc1)n1ccc2nc(Cl)nc(Cl)c21,34.2%,47.2%,37.9%,51.1%,32.5%,49.6%,91.5%,55.7%
COc1ccc(-c2cc(Nc3ccnc(N4CCOCC4)n3)on2)cc1,55.1%,57.1%,-30.2% (active),31.1%,24.4%,12.7%,40.4%,20.3%
O=C(CN1CCCCC1)Nc1ccc2oc(=O)ccc2c1,103%,107%,113%,97.9%,96%,101%,110%,104%
C#CCOc1ccc2ncnc(Nc3cccc(CNC(=O)CCl)c3)c2c1,29.6% [8.25 µM],47.7% [8.25 µM],49.6% [8.25 µM],30.4% [8.25 µM],30.4% [8.25 µM],26% [8.25 µM],99% [8.25 µM],63.2% [8.25 µM]
COc1ccc(-n2nc(C)c3c(Nc4ccc(NC(=O)Nc5cc(C(F)(F)F)ccc5F)cc4)ncnc32)cc1,11.8%,65.4%,53%,46%,34.2%,22%,21.2%,16.5%
Cc1cc(N2CCN(c3ccnc4cc(Cl)ccc34)CC2)nc(N2CCOCC2)n1,46.9%,86%,88.7%,101%,75.1%,70.3%,89%,85.6%
CCCn1c(=O)[nH]c(N)c([C@H]2c3ccccc3Oc3[nH]c(=O)n(CCC)c(=O)c32)c1=O,34.7%,42.8%,84.4%,61.2%,26.4%,32.5%,104%,99.8%
O=C1/C(=C/N2N=C(c3ccc4ccccc4c3)CC2c2ccccc2O)SC(=S)N1c1cccnc1 (stereo not given),44.5%,6.36% (active),-48.7% (active),24%,17.3%,10.9%,28.5%,18.2%
Oc1ccccc1-c1nnc(CNc2ccc(Cl)cc2)o1,30.9%,41.1%,33.8%,29.4%,14.2%,42%,37.5%,18.9%
